# Reference: PubChem BioAssay (EPA / NIEHS)
# Inconclusive results are not listed. Active and inactive are the calls of the source. How the source made its calls, unless noted: active means hit-call score of the fitted dose curve at least 0.9, where 1 is the maximum; inconclusive means response in the unintended direction; inactive means score below 0.9.
# Experiments:
# [1] = ATG_TCF_b_cat_CIS: Attagene CIS-FACTORIAL HepG2 Assay for human T-Cell-Factor with beta-catenin (TCF/b-cat) (AID 2282965; active means hit-call score of the fitted dose curve at least 0.9, where 1 is the maximum; inactive means score below 0.9); conditions: HepG2 TCF/beta-catenin cis-reporter transcription, actives raise or lower the signal
# Summary of the method: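 Endogenous TCF/LEF activity read as reporter transcript level via RT-PCR and capillary electrophoresis fluorescence in transfected HepG2, 24 h exposure; gain or loss of signal fitted against DMSO controls.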
# [2] = ATG_TAL_CIS: Attagene CIS-FACTORIAL HepG2 Assay for human TAL Basal Promoter (AID 2282966; active means hit-call score of the fitted dose curve at least 0.9, where 1 is the maximum; inactive means score below 0.9;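 further: background control endpoint measuring basal TAL promoter reporter mRNA not a specific factor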); conditions: HepG2 Attagene cis-factorial TAL promoter reporter; actives raise or lower the signal
# Summary of the method: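 Background-control endpoint: basal TAL promoter reporter transcripts in transiently transfected HepG2, measured 24 h after dosing. Read-out by RT-PCR with fluorescent primer extension and capillary electrophoresis; gain or loss of signal fitted relative to DMSO.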
# [3] = ATG_TGFb_CIS: Attagene CIS-FACTORIAL HepG2 Assay for human Transforming Growth Factor (TGF) (AID 2282967; active means hit-call score of the fitted dose curve at least 0.9, where 1 is the maximum; inactive means score below 0.9); conditions: HepG2 Attagene CIS TGFb reporter, mRNA transcription; actives raise or lower the signal
# Summary of the method: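 Liver HepG2 line, cis-factorial reporter panel, 24 h dosing. Quantitation: RT-PCR products labeled with 6-FAM, cut with HpaI, resolved by capillary electrophoresis; DMSO-referenced bidirectional analysis.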
# [4] = ATG_VDRE_CIS: Attagene CIS-FACTORIAL HepG2 Assay for human Vitamin D Receptor Element (VDRE) (AID 2282968; active means hit-call score of the fitted dose curve at least 0.9, where 1 is the maximum; inactive means score below 0.9); conditions: HepG2 VDRE cis-reporter transcription, actives raise or lower the signal
# Summary of the method: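 Measures endogenous factor activity through cis-element-driven reporter transcripts in transiently transfected HepG2. Cells are treated 24 h; reporter mRNA is quantified by RT-PCR and capillary electrophoresis; fitting is bidirectional.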
# [5] = target: Nuclear receptor subfamily 1 group I member 3 (Homo sapiens) (UniProt Q14994); assay: ATG_CAR_TRANS: Attagene TRANS-FACTORIAL HepG2 Assay for human Constitutive Androstane Receptor (CAR) (AID 2282969); conditions: HepG2 Attagene TRANS-FACTORIAL CAR reporter;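 further: activators raise reporter mRNA above DMSO so AC50 marks induction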
# Summary of the method: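 Signal is reporter mRNA induction relative to DMSO, measured 24 h after dosing by RT-PCR with fluorescent primer extension and capillary electrophoresis. Human HepG2 liver cells carried transiently transfected chimeric NR-Gal4/GAL4-UAS reporter constructs.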
# [6] = target: X-box-binding protein 1 (Homo sapiens) (UniProt P17861); assay: ATG_Xbp1_CIS: Attagene CIS-FACTORIAL HepG2 Assay for human X-box Binding Protein 1 (XBP1) (AID 2282972; active means hit-call score of the fitted dose curve at least 0.9, where 1 is the maximum; inactive means score below 0.9); conditions: HepG2 XBP1 cis-element reporter, Attagene multiplex; actives raise or lower the signal
# Summary of the method: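 Changes in reporter transcript abundance, read by RT-PCR and capillary electrophoresis, reflect endogenous transcription factor activity. Transfected HepG2 cells received compound for 24 hours; DMSO defined baseline for bidirectional analysis.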
# [7] = target: Bile acid receptor (Homo sapiens) (UniProt Q96RI1); assay: ATG_FXR_TRANS: Attagene TRANS-FACTORIAL HepG2 Assay for Farnesoid X Receptor (FXR) (AID 2282979); conditions: HepG2 Attagene TRANS FXR-GAL4 reporter transcription;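 further: hits raise reporter mRNA above DMSO so AC50 marks FXR activation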
# Summary of the method: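 Reporter transcripts from transfected HepG2 cells were measured 24 h after dosing, using RT-PCR with capillary electrophoresis of 6-FAM-labelled fragments. The read-out reflects activity of exogenous FXR-Gal4 chimera on GAL4-UAS units, with induction relative to DMSO.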
# [8] = target: Oxysterols receptor LXR-alpha (Homo sapiens) (UniProt Q13133); assay: ATG_LXRa_TRANS: Attagene TRANS-FACTORIAL HepG2 Assay for human Liver X Receptor alpha (LXRa) (AID 2282980); conditions: HepG2 Attagene TRANS reporter, LXRa transactivation
# Summary of the method: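 Chemical-induced reporter mRNA measured by RT-PCR with fluorescent labelling and capillary electrophoresis after 24 h dosing of transiently transfected HepG2 cells expressing exogenous NR-Gal4 chimeras; increases scored against DMSO baseline.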
# [9] = target: Nuclear receptor subfamily 4 group A member 2 (Homo sapiens) (UniProt P43354); assay: ATG_NURR1_TRANS: Attagene TRANS-FACTORIAL HepG2 Assay for human Nuclear Receptor Related Protein 1 (NURR1) (AID 2282985); conditions: HepG2 Attagene TRANS reporter, mRNA readout
# Summary of the method: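 Measures transcriptional activation by an exogenous NR-Gal4 chimera in transfected HepG2 liver cells. After 24 h, reporter RNA is reverse-transcribed, amplified and resolved by capillary electrophoresis; DMSO defines baseline.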
# [10] = ATG_GAL4_TRANS: Attagene TRANS-FACTORIAL HepG2 Assay for GAL4 (Internal Marker) (AID 2282976); conditions: HepG2 Attagene TRANS GAL4 internal marker reporter
# Summary of the method: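 In transfected human HepG2 liver cells dosed 24 h, GAL4 reporter mRNA serves as a baseline marker. Detection by RT-PCR with fluorescent capillary electrophoresis, activity fitted upward relative to DMSO.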
# [11] = target: Estrogen-related receptor gamma (Homo sapiens) (UniProt P62508); assay: ATG_ERRg_TRANS: Attagene TRANS-FACTORIAL HepG2 Assay for human Estrogen-Related Receptor gamma (ERRg) (AID 2282977); conditions: HepG2 Attagene TRANS reporter, ERRg transactivation;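 further: hits increase reporter signal over DMSO so potencies reflect activators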
# Summary of the method: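 Exogenous NR-Gal4 chimera activity was assessed in HepG2 cells bearing transfected GAL4-UAS reporters. After 24 h dosing, total RNA underwent RT-PCR, fluorescent primer extension and HpaI digestion before capillary electrophoresis, with gain of signal scored against DMSO.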
# [12] = target: Glucocorticoid receptor (Homo sapiens) (UniProt P04150); assay: ATG_GR_TRANS: Attagene TRANS-FACTORIAL HepG2 Assay for human Glucocorticoid Receptor (GR) (AID 2282978); conditions: HepG2 Attagene TRANS GR reporter, mRNA transcription;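 further: activators score as hits since higher reporter transcript over DMSO is fitted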
# Summary of the method: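 HepG2 cells transiently transfected with multiplexed reporter units in which chimeric NR-GAL4 proteins drive GAL4-UAS reporters; 24 h compound exposure. Reporter mRNA measured by RT-PCR, 6-FAM labelling, HpaI digestion and capillary electrophoresis; gain-of-signal fitted versus DMSO.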
# [13] = target: Oxysterols receptor LXR-beta (Homo sapiens) (UniProt P55055); assay: ATG_LXRb_TRANS: Attagene TRANS-FACTORIAL HepG2 Assay for human Liver X Receptor beta (LXRb) (AID 2282981); conditions: HepG2 Attagene TRANS GAL4-LXRb reporter, mRNA
# Summary of the method: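 After 24 h of chemical treatment, transfected HepG2 cells yield total RNA; reporter cDNA is PCR-amplified, FAM-labelled, HpaI-cut and run on capillary electrophoresis. Signal reflects chimeric LXRb-Gal4 activity on GAL4-UAS reporters.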
# [14] = target: Hepatocyte nuclear factor 4-alpha (Homo sapiens) (UniProt P41235); assay: ATG_HNF4a_TRANS: Attagene TRANS-FACTORIAL HepG2 Assay for human Hepatocyte Nuclear Factor 4 alpha (HNF4a) (AID 2282982); conditions: HepG2 HNF4a transactivation reporter, mRNA readout
# Summary of the method: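 Multiplexed reporter assay: transfected HepG2, 24 h exposure, total RNA → oligo(dT) RT → PCR → 6-FAM extension → HpaI digest → CE fluorescence. DMSO = negative control.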
# [15] = ATG_M_06_TRANS: Attagene TRANS-FACTORIAL HepG2 Assay for M06 Transcription Factor (Internal Marker) (AID 2282983); conditions: HepG2 Attagene TRANS M06 internal marker reporter
# Summary of the method: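 Background-control reporter readout: after 24 h chemical exposure of transiently transfected HepG2 (GAL4-UAS reporter units), mRNA quantified by RT-PCR with fluorescent labeling and capillary electrophoresis. Gain-of-signal fitting against DMSO baseline.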
# [16] = target: Transcriptional activator Myb (Homo sapiens) (UniProt P10242); assay: ATG_Myb_CIS: Attagene CIS-FACTORIAL HepG2 Assay for human Myeloblastosis (Myb) Proto-Oncogene Transcription Factor (AID 2282986; active means hit-call score of the fitted dose curve at least 0.9, where 1 is the maximum; inactive means score below 0.9); conditions: HepG2 Attagene CIS-FACTORIAL Myb reporter transcription; actives raise or lower the signal
# Summary of the method: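 HepG2 cells were transiently transfected with cis-regulated multiple reporter transcription units reflecting endogenous Myb activity, then exposed to compound for 24 hours. Reporter mRNA was measured by RT-PCR with capillary electrophoresis; bidirectional fitting versus DMSO baseline.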
# [17] = ATG_M_19_TRANS: Attagene TRANS-FACTORIAL HepG2 Assay for M19 Transcription Factor (Internal Marker) (AID 2282974); conditions: HepG2 Attagene TRANS-FACTORIAL M19 internal marker reporter
# Summary of the method: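 HepG2 cells transiently transfected with multiple GAL4-UAS reporter transcription units were exposed to chemicals for 24 h. Reporter mRNA was read by RT-PCR, 6-FAM primer extension, HpaI digestion and capillary electrophoresis; gain of signal fitted relative to DMSO.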
# [18] = target: Estrogen receptor (Homo sapiens) (UniProt P03372); assay: ATG_ERa_TRANS: Attagene TRANS-FACTORIAL HepG2 Assay for human Estrogen Receptor alpha (ERa) (AID 2282970); conditions: HepG2 Attagene TRANS ERa GAL4 reporter, mRNA
# Summary of the method: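 Reporter transcripts were measured 24 h after dosing by RT-PCR with fluorescent primer extension and capillary electrophoresis. The system is transiently transfected HepG2 expressing exogenous NR-Gal4 chimeras driving GAL4-UAS reporters; DMSO is the baseline.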
# [19] = target: Steroid hormone receptor ERR1 (Homo sapiens) (UniProt P11474); assay: ATG_ERRa_TRANS: Attagene TRANS-FACTORIAL HepG2 Assay for human Estrogen-Related Receptor alpha (ERRa) (AID 2282971); conditions: HepG2 Attagene TRANS reporter, ERRa transactivation
# Summary of the method: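 Reporter transcripts from ERRa-Gal4 chimera activity measured in transiently transfected human HepG2 cells 24 hours after dosing, using RT-PCR with 6-FAM primer extension, HpaI digestion and capillary electrophoresis; DMSO is baseline.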
# [20] = ATG_M_32_TRANS: Attagene TRANS-FACTORIAL HepG2 Assay for M32 Transcription Factor (Internal Marker) (AID 2282984); conditions: HepG2 Attagene TRANS M32 internal marker reporter
# Summary of the method: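 Cell-based TRANS-format assay in HepG2: exogenous chimeric GAL4 reporter units transiently expressed, compounds applied 24 h. Reporter mRNA detected by RT-PCR plus capillary electrophoresis; this readout is an internal background marker.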
# Sequence of Estrogen-related receptor gamma (Homo sapiens) (P62508 whole entry, looked up, the tested form may be a part): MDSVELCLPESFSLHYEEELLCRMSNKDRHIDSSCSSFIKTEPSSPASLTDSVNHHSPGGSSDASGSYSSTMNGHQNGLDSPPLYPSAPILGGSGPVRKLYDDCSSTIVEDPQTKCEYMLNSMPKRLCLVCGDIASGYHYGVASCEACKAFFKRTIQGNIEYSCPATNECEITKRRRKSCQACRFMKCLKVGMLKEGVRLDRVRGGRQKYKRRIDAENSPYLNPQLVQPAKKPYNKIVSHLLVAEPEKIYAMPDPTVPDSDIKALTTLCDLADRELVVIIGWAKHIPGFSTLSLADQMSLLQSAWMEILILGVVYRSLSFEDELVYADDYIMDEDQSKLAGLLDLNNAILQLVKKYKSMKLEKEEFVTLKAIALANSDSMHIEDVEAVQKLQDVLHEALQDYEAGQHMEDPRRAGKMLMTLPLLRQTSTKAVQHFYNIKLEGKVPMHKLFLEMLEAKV
# Sequence of Oxysterols receptor LXR-beta (Homo sapiens) (P55055 whole entry, looked up, the tested form may be a part): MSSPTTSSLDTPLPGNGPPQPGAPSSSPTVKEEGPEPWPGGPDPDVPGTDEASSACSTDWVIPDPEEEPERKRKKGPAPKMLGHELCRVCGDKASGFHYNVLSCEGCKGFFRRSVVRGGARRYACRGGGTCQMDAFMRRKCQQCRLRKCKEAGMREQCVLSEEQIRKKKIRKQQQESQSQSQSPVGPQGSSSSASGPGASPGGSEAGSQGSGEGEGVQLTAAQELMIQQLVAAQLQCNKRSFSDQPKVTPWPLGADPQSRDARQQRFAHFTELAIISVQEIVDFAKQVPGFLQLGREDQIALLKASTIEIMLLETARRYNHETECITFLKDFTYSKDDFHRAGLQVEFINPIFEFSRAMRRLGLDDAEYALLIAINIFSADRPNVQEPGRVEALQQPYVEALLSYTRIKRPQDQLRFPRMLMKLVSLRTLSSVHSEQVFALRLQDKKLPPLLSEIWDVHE
# Sequence of X-box-binding protein 1 (Homo sapiens) (P17861 whole entry, looked up): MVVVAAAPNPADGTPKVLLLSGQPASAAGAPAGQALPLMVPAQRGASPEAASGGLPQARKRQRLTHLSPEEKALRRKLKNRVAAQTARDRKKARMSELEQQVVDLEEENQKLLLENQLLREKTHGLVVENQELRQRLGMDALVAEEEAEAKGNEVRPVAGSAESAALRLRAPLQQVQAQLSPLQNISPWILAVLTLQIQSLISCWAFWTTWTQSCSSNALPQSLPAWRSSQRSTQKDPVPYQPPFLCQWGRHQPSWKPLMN
# Sequence of Hepatocyte nuclear factor 4-alpha (Homo sapiens) (P41235 whole entry, looked up): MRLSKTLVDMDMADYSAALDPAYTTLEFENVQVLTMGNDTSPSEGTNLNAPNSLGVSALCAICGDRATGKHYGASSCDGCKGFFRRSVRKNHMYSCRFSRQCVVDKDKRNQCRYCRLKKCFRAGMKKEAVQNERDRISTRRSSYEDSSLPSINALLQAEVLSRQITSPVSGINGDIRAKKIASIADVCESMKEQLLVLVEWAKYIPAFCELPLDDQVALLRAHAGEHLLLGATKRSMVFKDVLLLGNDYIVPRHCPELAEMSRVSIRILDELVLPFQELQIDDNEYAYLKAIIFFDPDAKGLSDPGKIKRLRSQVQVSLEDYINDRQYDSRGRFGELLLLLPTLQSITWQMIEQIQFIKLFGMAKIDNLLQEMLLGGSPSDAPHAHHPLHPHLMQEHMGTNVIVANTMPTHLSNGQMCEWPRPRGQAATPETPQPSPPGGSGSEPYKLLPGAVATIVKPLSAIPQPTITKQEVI
# Sequence of Bile acid receptor (Homo sapiens) (Q96RI1 whole entry, looked up, the tested form may be a part): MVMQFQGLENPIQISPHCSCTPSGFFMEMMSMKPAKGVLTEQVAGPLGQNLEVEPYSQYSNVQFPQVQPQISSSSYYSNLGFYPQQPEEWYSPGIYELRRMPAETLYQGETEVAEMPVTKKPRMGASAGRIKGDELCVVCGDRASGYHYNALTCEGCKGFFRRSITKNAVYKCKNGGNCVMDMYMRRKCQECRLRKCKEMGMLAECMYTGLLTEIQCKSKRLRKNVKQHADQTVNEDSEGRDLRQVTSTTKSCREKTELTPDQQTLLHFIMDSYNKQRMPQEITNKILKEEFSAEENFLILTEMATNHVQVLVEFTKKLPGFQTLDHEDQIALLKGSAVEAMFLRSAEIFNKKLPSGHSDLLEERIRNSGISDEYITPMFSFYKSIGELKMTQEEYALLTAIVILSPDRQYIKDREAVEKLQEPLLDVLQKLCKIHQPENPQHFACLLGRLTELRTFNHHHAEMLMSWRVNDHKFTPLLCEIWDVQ
# Sequence of Nuclear receptor subfamily 1 group I member 3 (Homo sapiens) (Q14994 whole entry, looked up, the tested form may be a part): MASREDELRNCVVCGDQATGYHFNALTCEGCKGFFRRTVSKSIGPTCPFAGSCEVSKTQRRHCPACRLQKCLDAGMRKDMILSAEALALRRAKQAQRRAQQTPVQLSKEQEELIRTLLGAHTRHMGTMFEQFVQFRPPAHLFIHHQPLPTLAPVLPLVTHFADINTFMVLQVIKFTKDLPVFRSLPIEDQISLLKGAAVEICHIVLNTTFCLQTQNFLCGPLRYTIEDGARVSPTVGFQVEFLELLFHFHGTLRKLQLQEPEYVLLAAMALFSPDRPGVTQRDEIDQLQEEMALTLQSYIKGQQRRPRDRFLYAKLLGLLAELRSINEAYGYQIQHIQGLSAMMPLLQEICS
# Sequence of Glucocorticoid receptor (Homo sapiens) (P04150 whole entry, looked up, the tested form may be a part): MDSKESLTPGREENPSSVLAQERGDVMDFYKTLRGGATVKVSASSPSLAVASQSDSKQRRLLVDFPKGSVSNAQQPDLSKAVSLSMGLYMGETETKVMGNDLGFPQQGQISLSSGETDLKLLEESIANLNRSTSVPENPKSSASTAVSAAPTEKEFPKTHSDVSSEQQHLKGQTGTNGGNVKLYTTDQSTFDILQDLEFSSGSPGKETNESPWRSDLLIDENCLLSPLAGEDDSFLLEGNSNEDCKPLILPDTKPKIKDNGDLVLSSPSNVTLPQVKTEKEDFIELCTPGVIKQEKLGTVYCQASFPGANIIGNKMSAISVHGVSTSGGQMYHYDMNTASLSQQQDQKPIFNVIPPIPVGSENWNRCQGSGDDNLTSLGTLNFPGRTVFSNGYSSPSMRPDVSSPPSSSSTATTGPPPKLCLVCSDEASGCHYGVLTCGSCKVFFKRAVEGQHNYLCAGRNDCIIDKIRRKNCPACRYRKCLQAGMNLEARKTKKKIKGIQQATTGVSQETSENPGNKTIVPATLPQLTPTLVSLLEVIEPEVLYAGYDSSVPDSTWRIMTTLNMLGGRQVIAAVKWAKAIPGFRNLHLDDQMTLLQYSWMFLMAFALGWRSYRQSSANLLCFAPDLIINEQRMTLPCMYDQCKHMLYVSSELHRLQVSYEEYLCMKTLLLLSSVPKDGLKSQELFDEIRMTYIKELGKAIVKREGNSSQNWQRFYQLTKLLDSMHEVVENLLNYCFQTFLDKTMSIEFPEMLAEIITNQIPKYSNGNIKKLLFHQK
# Sequence of Estrogen receptor (Homo sapiens) (P03372 whole entry, looked up, the tested form may be a part): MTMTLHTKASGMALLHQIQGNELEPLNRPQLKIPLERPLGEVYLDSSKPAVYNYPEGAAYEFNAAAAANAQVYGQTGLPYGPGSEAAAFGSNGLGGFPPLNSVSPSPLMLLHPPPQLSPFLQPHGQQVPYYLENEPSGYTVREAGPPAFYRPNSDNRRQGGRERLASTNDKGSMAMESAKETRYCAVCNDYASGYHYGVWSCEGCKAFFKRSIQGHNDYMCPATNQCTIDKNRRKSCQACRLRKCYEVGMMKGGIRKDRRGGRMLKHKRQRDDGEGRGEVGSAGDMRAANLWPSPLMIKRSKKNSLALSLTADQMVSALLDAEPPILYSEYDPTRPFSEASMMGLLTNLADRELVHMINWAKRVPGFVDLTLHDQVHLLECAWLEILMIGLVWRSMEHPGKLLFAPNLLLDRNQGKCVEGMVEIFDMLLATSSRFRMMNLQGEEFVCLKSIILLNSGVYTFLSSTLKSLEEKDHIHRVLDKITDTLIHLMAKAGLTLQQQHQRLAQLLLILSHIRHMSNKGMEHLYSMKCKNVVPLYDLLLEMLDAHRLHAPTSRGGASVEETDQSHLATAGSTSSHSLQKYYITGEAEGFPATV
# Sequence of Transcriptional activator Myb (Homo sapiens) (P10242 whole entry, looked up): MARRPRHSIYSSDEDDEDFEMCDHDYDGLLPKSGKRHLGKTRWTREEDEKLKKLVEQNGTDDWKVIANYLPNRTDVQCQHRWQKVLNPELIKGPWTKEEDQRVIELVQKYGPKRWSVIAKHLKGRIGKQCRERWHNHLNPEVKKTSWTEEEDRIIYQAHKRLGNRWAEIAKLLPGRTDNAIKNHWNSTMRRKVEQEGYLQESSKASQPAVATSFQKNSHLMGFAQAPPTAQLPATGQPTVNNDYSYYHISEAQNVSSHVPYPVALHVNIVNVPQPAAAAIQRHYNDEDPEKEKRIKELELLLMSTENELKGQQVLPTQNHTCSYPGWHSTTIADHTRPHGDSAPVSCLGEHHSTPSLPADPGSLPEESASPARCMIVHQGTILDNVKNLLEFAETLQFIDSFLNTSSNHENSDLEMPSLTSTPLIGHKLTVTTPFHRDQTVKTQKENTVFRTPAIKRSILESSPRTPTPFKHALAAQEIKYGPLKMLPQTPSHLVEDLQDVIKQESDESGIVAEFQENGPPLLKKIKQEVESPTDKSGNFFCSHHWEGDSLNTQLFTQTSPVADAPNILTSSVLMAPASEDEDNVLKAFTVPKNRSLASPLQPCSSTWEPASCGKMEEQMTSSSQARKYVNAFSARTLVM
# Sequence of Oxysterols receptor LXR-alpha (Homo sapiens) (Q13133 whole entry, looked up, the tested form may be a part): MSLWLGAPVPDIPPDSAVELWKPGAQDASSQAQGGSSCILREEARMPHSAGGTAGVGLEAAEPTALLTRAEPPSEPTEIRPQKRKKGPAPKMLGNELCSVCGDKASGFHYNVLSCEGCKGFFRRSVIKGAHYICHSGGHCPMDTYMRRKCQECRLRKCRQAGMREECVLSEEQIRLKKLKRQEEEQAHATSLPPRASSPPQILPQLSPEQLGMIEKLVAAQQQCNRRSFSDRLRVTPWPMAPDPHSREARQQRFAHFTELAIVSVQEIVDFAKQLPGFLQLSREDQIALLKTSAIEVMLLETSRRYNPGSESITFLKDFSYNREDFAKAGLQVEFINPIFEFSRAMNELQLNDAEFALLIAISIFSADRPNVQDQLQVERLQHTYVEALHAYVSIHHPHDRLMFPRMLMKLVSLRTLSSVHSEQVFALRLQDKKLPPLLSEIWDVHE
compound,measurement,setting,value
N#Cc1ccccc1O,outcome,[1],inactive
same,outcome,[2],inactive
same,outcome,[3],inactive
same,outcome,[4],inactive
same,outcome,[5],inactive
same,outcome,[6],inactive
same,outcome,[7],inactive
same,outcome,[8],inactive
same,outcome,[9],inactive
O=C(O)C(F)(F)C(F)(F)C(F)(F)OC(F)(F)F,outcome,[1],inactive
same,outcome,[2],inactive
same,outcome,[3],inactive
same,outcome,[4],inactive
same,outcome,[5],inactive
same,outcome,[6],inactive
same,outcome,[10],inactive
same,outcome,[11],inactive
same,outcome,[12],inactive
same,outcome,[7],inactive
same,outcome,[8],inactive
same,outcome,[13],inactive
same,outcome,[14],inactive
same,outcome,[15],inactive
same,outcome,[16],inactive
CC1=CCC2C(=O)OC(=O)C2C1 (configuration not stated),outcome,[1],inactive
same,outcome,[2],inactive
same,outcome,[3],inactive
same,outcome,[4],inactive
same,outcome,[5],inactive
same,outcome,[6],inactive
same,outcome,[17],inactive
same,outcome,[12],inactive
same,outcome,[7],inactive
same,outcome,[8],inactive
same,outcome,[16],inactive
CCC(=O)OC(C)c1ccccc1 (configuration not stated),outcome,[1],inactive
same,outcome,[2],inactive
same,outcome,[3],inactive
same,outcome,[4],inactive
same,outcome,[5],inactive
same,outcome,[6],inactive
same,outcome,[10],inactive
same,outcome,[11],inactive
same,outcome,[7],inactive
same,outcome,[13],inactive
same,outcome,[14],inactive
same,outcome,[15],inactive
OCC(O)CC(F)(F)C(F)(F)C(F)(F)C(F)(F)C(F)(F)C(F)(F)C(F)(F)C(F)(F)F (configuration not stated),outcome,[1],inactive
same,outcome,[2],inactive
same,outcome,[3],inactive
same,outcome,[4],inactive
same,AC50,[18],9.15 µM (active)
same,outcome,[19],inactive
same,outcome,[6],inactive
same,outcome,[17],inactive
same,outcome,[10],inactive
same,outcome,[11],inactive
same,outcome,[7],inactive
same,outcome,[8],inactive
same,outcome,[13],inactive
same,outcome,[14],inactive
same,outcome,[15],inactive
same,outcome,[9],inactive
same,outcome,[16],inactive
CCn1c2ccccc2c2ccccc21,outcome,[1],inactive
same,outcome,[2],inactive
same,AC50,[3],0.0275 µM (active)
same,outcome,[4],inactive
same,outcome,[5],inactive
same,outcome,[18],inactive
same,outcome,[6],inactive
same,outcome,[7],inactive
same,outcome,[14],inactive
same,outcome,[20],inactive
Brc1ccccn1,outcome,[1],inactive
same,outcome,[2],inactive
same,outcome,[3],inactive
same,outcome,[4],inactive
same,outcome,[18],inactive
same,outcome,[6],inactive
same,outcome,[10],inactive
same,outcome,[7],inactive
same,outcome,[13],inactive
same,outcome,[14],inactive
same,outcome,[15],inactive
same,outcome,[20],inactive
O=C1C=CC(=O)N1c1ccc(Cc2ccc(N3C(=O)C=CC3=O)cc2)cc1,outcome,[1],inactive
same,AC50,[2],56.8 µM (active)
same,AC50,[3],41.6 µM (active)
same,outcome,[4],inactive
same,AC50,[6],42.6 µM (active)
same,outcome,[17],inactive
same,outcome,[10],inactive
same,outcome,[12],inactive
same,outcome,[7],inactive
same,outcome,[8],inactive
same,outcome,[14],inactive
same,outcome,[16],inactive
CCCCCCCCCCCCCC[P+](CCCC)(CCCC)CCCC,outcome,[1],inactive
same,outcome,[2],inactive
same,outcome,[3],inactive
same,AC50,[4],0.897 µM (active)
same,AC50,[6],0.834 µM (active)
same,outcome,[10],inactive
same,outcome,[12],inactive
same,outcome,[7],inactive
same,outcome,[8],inactive
same,outcome,[13],inactive
same,outcome,[15],inactive
same,outcome,[20],inactive
same,outcome,[16],inactive
OCCCCC(F)(F)C(F)(F)C(F)(F)C(F)(F)F,outcome,[1],inactive
same,outcome,[2],inactive
same,outcome,[3],inactive
same,outcome,[4],inactive
same,outcome,[18],inactive
same,outcome,[6],inactive
same,outcome,[7],inactive
same,outcome,[14],inactive
CCCCCCCCCCCC(=O)Cl,AC50,[1],161 µM (active)
same,outcome,[2],inactive
same,outcome,[3],inactive
same,outcome,[4],inactive
same,outcome,[6],inactive
same,outcome,[12],inactive
same,outcome,[7],inactive
same,outcome,[13],inactive
same,outcome,[14],inactive
same,outcome,[15],inactive
same,outcome,[20],inactive
same,AC50,[9],67.6 µM (active)
same,outcome,[16],inactive
